This is an account of results in PubChem BioAssay AID588334 (Broad Institute, 2011).

Out of some 300,000 compounds screened, about 2,300 (0.77%) were called active. This is one part of a sample in which actives are shown more often than they occur. Unmarked numbers belong to inactive results.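 Rule for the calls: active = mean activation of at least 80% with every replicate also reaching 80%; inconclusive = mean reaches 80% but some replicate falls short; inactive = the rest.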

The experiment in a line: MITF-driven TRPM1 luciferase induction in melanoma cells – cell-based, SK-MEL-5, single point, primary screen (AID 588334).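 Note: 0% = neutral control wells and 100% = parthenolide positive control wells.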 The settings on record: SK-MEL-5 TRPM1-promoter luciferase, 24 h; at 12.5 µM; stronger effect = higher value; % of positive control, neutral wells = 0.
Regarding `COc1ccccc1-c1nnc(NC(=O)c2ccc3ncsc3c2)o1`, the activation is -3.99%.

With `O=C1C=C(NS(=O)(=O)c2ccccc2)C(=O)c2ccccc21`, the activation is -65.5%.

Turning to `CC/C(=C\c1ccc(Cl)cc1)c1ccncc1`, the activation was -3.21%.

With `COc1ccc(S(=O)(=O)Nc2cccc3c2O[C@H](CN(C)S(=O)(=O)c2ccc(OC)cc2)[C@@H](C)CN([C@H](C)CO)C3=O)cc1`, the activation is 0.473%.

`O=c1c2ccccc2nnn1CSc1nnnn1-c1ccccc1`: the activation was 87.9% (active).

Turning to `Cc1cc(OCCCC(=O)Nc2cc(S(=O)(=O)N3CCOCC3)ccc2N2CCOCC2)ccc1Cl`, the activation was 2.58%.

Consider `CC(=O)N1CCc2ccc(N)cc21`, for which the activation is -5.2%.

As for `Cc1noc(C)c1CCC(=O)N1CCCC(CO)(Cc2ccccc2)C1` (centres undefined), the activation was 67.5%.

Turning to `O=C(Nc1ccn(CCCNCc2ccc3[nH]ccc3c2)c(=O)n1)OCc1ccccc1`, the activation is -4.16%.

Turning to `CC1CCN(C(=S)c2ccc(-c3ccc(Cl)cc3Cl)o2)CC1`, the activation is 28%.

Regarding `Cc1cccc(NC(=O)Nc2ccc(OCc3ccccc3)cc2)n1`, the activation is -1.41%.

`CCOc1ccc(C(=O)Nc2ccncc2)cc1`: the activation was 41.4%.

Turning to `COc1cccc(/C=N/Nc2ccc(Cl)nn2)c1`, the activation was 93.6% (active).

On to `COc1cc(NC(=O)c2[nH]cnc2C(N)=O)cc(C(=O)Nc2cccc(C(F)(F)F)c2)c1`, for which the activation is -88.9%.

Consider `Cc1ccnc(NC(=O)c2ccc(NC(=O)c3ccco3)cc2)c1`, for which the activation was 109% (active).

`CCN(CC(=O)Nc1c(F)cccc1F)C(=O)Cc1cccs1`: the activation was 11.6%.

For `C=CCCC(=O)N1C[C@H]2CON(C)[C@H]2C[C@H]1c1cccc(Nc2ccccc2)c1`, the activation is 17.1%.

Regarding `O=C(NCc1ccc2c(c1)OCO2)c1ccc(Cl)s1`, the activation is 9.51%.

`O=C(COC(=O)c1ccc2c(c1)OCCO2)NCc1ccccc1Cl`: the activation is 4.3%.

In the case of `COC(=O)c1cn(CC(=O)NCc2cccs2)c2ccccc12`, the activation was 81.5% (active).

In the case of `c1ccc2c(CSCc3nc4ccccc4[nH]3)cccc2c1`, the activation is -9.4%.

Consider `Cc1nc2cc(NC(=O)NCc3ccccc3)ccc2o1`, for which the activation was 14.2%.

For `Cc1ccc(C)c(S(=O)(=O)N2CCN(c3ncnc4sccc34)CC2)c1`, the activation was -33.1%.

As for `CS(=O)(=O)N1CCc2nc(-c3ccccc3)sc2C1`, the activation is 92.1% (active).

For the molecule `O=C1CC[C@@H]2CC3(C[C@@H]4CCN1[C@H]24)Nc1cc([N+](=O)[O-])ccc1NC3=NC1CCCCC1` (some centres undefined), the activation was 3.73%.

On to `COc1ccc(-c2nnc(-c3ccc4ccccc4c3)o2)cc1`, for which the activation was 93.8% (active).

With `COc1ccc(CCNCc2c(-c3ccccc3)n(C)c3ccccc23)cc1`, the activation is 2.46%.

With `Cc1ccccc1CC1(CO)CCCN(C(=O)c2cc(-c3ccccc3)no2)C1` (centres undefined), the activation is 6.1%.

For `Cc1sc(NC(=O)c2ccc3ncsc3c2)c(C(N)=O)c1C`, the activation was 103% (active).

As for `COc1cc(NC(=O)COC(=O)c2cc(S(=O)(=O)N3CCOCC3)ccc2F)cc(OC)c1`, the activation is 1.31%.

As for `CCCNC(=O)c1c(Cl)cnn1-c1ccc(C)cc1`, the activation is 69.7%.

Take `O=C(Nc1ccccc1)Oc1cccc2cccnc12`: the activation was -34.4%.

Turning to `Cc1cccnc1CC(C)NC(=O)c1cc(COc2cncc(Cl)c2)on1` (centres undefined), the activation was 51.4%.

Take `O=C(OCCOc1ccccc1Cl)c1cc(S(=O)(=O)N2CCCCC2)ccc1N1CCOCC1`: the activation is -10.6%.

For the molecule `C=CC[C@H](CC(=O)N(CCO)Cc1ccccc1)C(=O)N[C@@H](COC(=O)[C@@H](CC=C)Cc1ccc(F)cc1)Cc1ccccc1`, the activation is 8.2%.

Take `O=c1[nH]c2c(c(=O)n1-c1ccccc1)CCO2`: the activation is 1.65%.

On to `O=C(Nc1cccc(S(=O)(=O)N2CCCC2)c1)c1cncc(Br)c1`, for which the activation was 15.2%.

Regarding `FC(F)(F)c1ccnc(Oc2ccc(C3=NCCS3)cc2)c1`, the activation was 102% (active).

In the case of `O=c1ccn([C@@H]2O[C@H](CNS(=O)(=O)c3cc4ccccc4s3)[C@@H](O)[C@H]2O)c(=O)[nH]1`, the activation was -4.34%.

Take `Cc1ccc(C(=O)NNC(=O)c2ccc3c(c2)OCCO3)cc1`: the activation is 109% (active).

For `COc1ccc(C(=O)NC2=NCCS2)c(OC)c1`, the activation was 33.9%.

Take `O=C(Nc1ccc(S(=O)(=O)N2CCOCC2)cc1)C1CCN(S(=O)(=O)c2ccc(Cl)cc2)CC1`: the activation was -12.4%.

For `COc1ccc([C@H]2CC(=O)C=C(/C=C/c3ccccc3)C2)cc1`, the activation is 84.7% (active).

Turning to `CC(C)n1cnc2c(NCc3ccccc3)cc(OCC3CCN(C)CC3)cc21`, the activation is -31%.

With `CCc1ccc(C(=O)COC(=O)c2ccco2)cc1`, the activation was 99.6% (active).

Consider `CC(=O)NS(=O)(=O)c1ccc(NC(=O)C2C3C=CC(C3)C2C(=O)O)cc1` (centres undefined), for which the activation is -12.7%.

Turning to `CCOc1cc(C(=O)N(Cc2ccccc2)c2ccc(C)cc2)ccc1OCC(=O)N1CCOCC1`, the activation is -10.1%.

Regarding `COC[C@@H]1NS(=O)(=O)c2ccc(Br)cc2O[C@H]1c1ccccc1`, the activation is 7.36%.

On to `CC(=O)c1cccc(NC(=O)Nc2ccc(C)cc2)c1`, for which the activation was 104% (active).

As to `Cc1c(CCC(=O)O)c(=O)oc2cc(OCc3ccc(Br)cc3)ccc12`, the activation is -2.55%.

With `COC(=O)Cc1[nH]n(-c2nc3ccccc3s2)c(=O)c1C(C)=Nc1ccc(OC)cc1`, the activation is -94.9%.

With `COc1ccc(/C=C2/CCCc3ccccc3C2=O)cc1`, the activation is 39.3%.

As to `COc1ccccc1N(CC(=O)Nc1c(C)n(C)n(-c2ccccc2)c1=O)S(=O)(=O)c1ccccc1`, the activation was -1.77%.

On to `COc1cc(OC)cc(-c2cc3ccc(F)cc3cn2)c1`, for which the activation is 111% (active).

In the case of `CN(CCc1ccccc1)C(=O)c1cccc(NC(=O)Cc2cccc(NC(=O)C3CCCN(C(=O)CCc4ccccc4)C3)c2)c1` (centres undefined), the activation was -13.3%.

`C1=C(CCNc2ncnc3c2cnn3-c2ccccc2)CCCC1`: the activation was 94.3% (active).

As to `CC(C)c1ccc(/C=C/C(=O)NNC(=O)c2cccnc2)cc1`, the activation is 9.02%.

Regarding `Cc1cccc(C)c1NC(=S)N1CCCCCC1`, the activation is -1.99%.

`Cc1cc(C(=O)N/N=C\C(Br)=C\c2ccccc2)c(C)o1`: the activation is 15.4%.

As to `Cc1cc([N+](=O)[O-])ccc1NC(=O)C1CCCO1` (centres undefined), the activation was -1.67%.

For the molecule `CC(=C/c1ccccc1)/C=N/NC(=O)c1cc(C)oc1C`, the activation is 25.1%.

Regarding `Cc1cccc(OC(=O)c2sc3ncn(C)c(=O)c3c2C)c1`, the activation was 93.6% (active).

As for `COc1ccc([C@H]2CC(=O)C=C(/C=C/c3ccc(Cl)cc3)C2)cc1`, the activation was 55.4%.

`CCCCNC(=O)C(C)N(CCN(C)C)C(=O)CCCCCN1C(=O)NC(c2ccc(Cl)cc2)C(C(=O)OCc2ccccc2)=C1C` (centres undefined): the activation is -93.7%.

Regarding `Cc1cc(OCc2cc(C(=O)NCc3cc(C(C)C)no3)no2)cc(C)c1Cl`, the activation was 84.2% (active).

For the molecule `O=Cc1ccc(Oc2cccc(C(F)(F)F)c2)nc1`, the activation is 2.89%.

As to `Nc1ccc(-c2nnc(-c3ccccc3)o2)cc1`, the activation was 27.8%.

For the molecule `COc1cccc(-c2noc(C3CCCN(C(=O)c4ccc(F)cc4)C3)n2)c1` (centres undefined), the activation is -11.5%.

Take `Brc1ccc(-c2nnc(-c3ccccc3)o2)o1`: the activation is 48.3%.

On to `CCC(CO)Oc1cc(NC(=O)c2cccc3ccccc23)c2ncn(C(C)C)c2c1` (centres undefined), for which the activation was -4.63%.

Regarding `CCNC(=O)N(CC)C[C@H]1N[C@@](CC)(C(=O)OC)[C@H]2C(=O)N(Cc3ccccc3)C(=O)[C@@H]12`, the activation was 0.033%.

For the molecule `CS(=O)(=O)N1CCN(c2cccc(Cl)n2)CC1`, the activation is -7.99%.

Turning to `COc1ccc(-c2nc3cc(C)ccn3c2NC2CCCCC2)cc1SC1CCCCC1`, the activation was 7.59%.

Take `O=C(c1ccc(CSc2ccccc2)cc1)N1CCCCCC1`: the activation was 61.5%.

In the case of `O=S(=O)(Nc1ccc2ccccc2c1)N1CCCCC1`, the activation was 3.28%.

For `CC(C)CNC(=O)c1cc(-c2ccc(Br)cc2)on1`, the activation is 124% (active).

Consider `CC(C)C[C@H]1CN([C@@H](CC(C)C)CN2CCC[C@@H]2CN2C(=O)C(=O)NC[C@@H]2Cc2ccccc2)C(=O)C(=O)N1CCc1ccccc1`, for which the activation was 2.67%.

Take `COc1ccc(NC(=S)N2CCCC(CO)C2)c(OC)c1` (centres undefined): the activation is -5.46%.

Regarding `COc1ccc(N=Nc2ccc(O)c(P(=O)(c3ccccc3)c3ccccc3)c2)cc1`, the activation was 5.85%.

For the molecule `CN(C(=O)c1cccc(NC(=O)Cc2ccc(NC(=O)C3CCCN(C(=O)C4CC4)C3)cc2)c1)C1CC1` (centres undefined), the activation is -7.94%.

Consider `CN(c1ccccc1)S(=O)(=O)c1cc(C(=O)N2CCN(c3ncccn3)CC2)ccc1Cl`, for which the activation was -2.71%.

In the case of `COc1ccc(CC(=O)N[C@@H]2c3cc(OC)c(OC)cc3C[C@H]2OCc2ccccc2)cc1`, the activation is -0.621%.

With `COc1cccc(/C=N\Nc2nncc(-c3ccccc3)n2)c1`, the activation is 27.3%.

As to `CCCCN(C(=O)CSCc1ccc(C)cc1)c1c(N)n(Cc2ccccc2)c(=O)[nH]c1=O`, the activation was 15.5%.

Regarding `O=C(NCCc1ccccc1)c1ccc2c(c1)N(Cc1ccccc1)CCS2`, the activation is 39.9%.

Regarding `CSc1ccccc1NC(=O)c1cc(Cl)sc1Cl`, the activation was 3.8%.

For the molecule `CCOc1ccc(Cn2nnc(C(=O)NCc3ccccc3)c2N)cc1`, the activation was 0.298%.

As for `COc1ccccc1OCc1ccc(C(=O)N2CCN(C)CC2)o1`, the activation is 1.8%.

As to `O=C(CCc1ccccc1)Nc1cccc(-c2nnc(-c3ccco3)o2)c1`, the activation was 10.8%.

In the case of `O=c1c2ccccc2c(-c2ccc(F)cc2)nn1-c1ccc(C(F)(F)F)cc1`, the activation is -11.9%.

Take `c1cnc(Nc2nc(-c3ccc4ccccc4c3)cs2)nc1`: the activation was 103% (active).

As to `COC(=O)CSc1nc(C)c2ccc(OC)cc2n1`, the activation is 16.3%.

As to `Cc1cc([N+](=O)[O-])ccc1NS(=O)(=O)c1ccccc1`, the activation is 6.15%.

With `C[C@]12c3[nH]c4ccc(Cl)cc4c3CCN1C(=O)[C@@H](CC(=O)NCCCn1ccnc1)C[C@@H]2C(=O)N1CCOCC1`, the activation was 13.5%.
